This is an account of results in PubChem BioAssay AID651742 (Broad Institute, 2012).

The whole screen tested about 5,600 compounds, of which about 780 (14%) were called active. Roughly 3% stayed inconclusive and do not appear here.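 How the source made its calls: active means mean signal decrease across replicates above about 35% based on untreated-well scatter, with enough replicates individually passing (limit read from the data); inconclusive means no rule stated though some were filed; inactive means the rest.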 A selection follows.

The experiment in a line: NIH3T3 cell viability loss – cherry-pick, single point, cytotoxicity control for T. cruzi proliferation inhibitor project, confirmation (AID 651742).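 Further: 0% = median of neutral control wells and 100% = median of positive control wells.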 The note with it: NIH/3T3 viability, CellTiter-Glo ATP luminescence, 90 h; at 8.35 µM; hits give high values.
As to `O=C(Cc1cccnc1)N1CCCCN2[C@@H](CO)[C@H](c3ccc(C#CC4CCCC4)cc3)[C@@H]2C1`, the cytotoxicity (signal decrease) was 23.3% (inactive).
The same measure for `COc1ccc(C#Cc2ccc([C@H]3[C@H](CO)N4CCCCN(C(=O)Cc5ccccc5)C[C@@H]34)cc2)cc1`: 58.2% (active); for `O=C(Cc1ccccn1)N1CCCCN2[C@@H](CO)[C@@H](c3ccc(C#Cc4ccccc4)cc3)[C@@H]2C1`: 33.5% (inactive).
For the molecule `C/C=C/c1ccc([C@H]2[C@H](CO)N3CCCCN(C(=O)Cc4ccncc4)C[C@@H]23)cc1`, the cytotoxicity (signal decrease) is 11.1% (inactive).
The same measure for `COc1ccc(-c2ccc([C@H]3[C@H](CO)N4CCCCN(C(=O)Cc5ccncc5)C[C@@H]34)cc2)cc1`: 17.6% (inactive).
